Among all 93,000 compounds or so, about 180 (0.19%) were called active. Shown is part of a subset that was picked to be rich in actives. A number with no mark means an inactive call.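 How the source made its calls: active means activation above the screen mean plus 3 SD, with well images confirming the hit on visual review (cut at about 28% in these data, passing the limit was not always enough); inconclusive means activation above that limit but images do not confirm it; inactive means activation not above that limit.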
Assay: enhancers of endothelial VCAM-1 upregulation by TNFa – imaging, HUVEC, TNFa stimulus, immunofluorescence, primary screen (AID 808);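 further: signal is the number of cytoplasmic VCAM-1 stained grains per positive cell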
Details: HUVEC TNFa-stimulated VCAM-1 immunofluorescence, high-content imaging; at 2 µM; stronger effect = higher value
With `COC(=O)CN1C(=O)C2(C(C(=O)OC)=C(N)Oc3ccccc32)C2=C1CC(C)(C)CC2=O` (stereo not given) the activation was 33.9% (active). In the case of `CCOC(=O)C(O)(c1ccc(N)c(OC)c1)C(F)(F)F` (stereo not given), the activation is reported as -9.7%. With `O=C(NCC(c1cccnc1)N1CCN(c2ccccc2)CC1)Oc1ccccc1` (stereo not given) the activation was 1.5%. Molecule `CNC(=O)N(C)c1nnc(C(C)(C)C)s1` has an activation of 4.6%. `c1cncc(CNC2=NCCC2)c1` gave an activation of -5.4%.
